SMILES strings stand for the structures. Counter-ions that a name gives are not always drawn.

In this assay the test system is Danio rerio larvae Tg(actc1b:ZsGreen-LC3), 3 dpf. Put plainly: LC3 puncta relative area vs vehicle, without NH4Cl (log2 fold change); higher = more autophagosomes. The following applies: 10 µM; treatment time 16 h; NH4Cl: none. On the procedure: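 Transgenic Tg(actc1b:ZsGreen-map1lc3) zebrafish larvae (2 dpf) were treated for 16 h with Tocris library compounds at 10 µM (n = 12 larvae per compound). Skeletal-muscle LC3 puncta area relative to body area was measured by high-content confocal imaging before and after 4 h of 100 mM NH4Cl (autophagic flux), normalised to vehicle (DMSO), and reported as log2 fold change.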
In the case of `S=C=Nc1cccc(C2(N3CCCCC3)CCCCC2)c1` [Metaphit], the “LC3 puncta (log2)” value is 0.663.

Take `NCC(CS(=O)(=O)O)c1ccc(Cl)cc1` (stereo not given) [Saclofen]: the “LC3 puncta (log2)” value was -0.022.

As to `Clc1cccc(SC2CCNCC2)n1` [Anpirtoline hydrochloride], the “LC3 puncta (log2)” value is 0.143.

As to `CC(CN)CC(=O)O` (stereo not given) [3-Methyl-GABA], the “LC3 puncta (log2)” value was 0.26.

On to `C=CCN1C[C@H](C)N([C@H](c2ccc(C(=O)N(CC)CC)cc2)c2cccc(OC)c2)C[C@H]1C`, for which the “LC3 puncta (log2)” value was 0.784.

Turning to `CN1C[C@H](CNC(=O)OCc2ccccc2)C[C@@H]2c3cccc4c3c(cn4C)C[C@H]21` [Metergoline], the “LC3 puncta (log2)” value was 0.0502.

Regarding `NC(C(=O)O)c1nn[nH]n1` (racemic) [(RS)-(Tetrazol-5-yl)glycine], the “LC3 puncta (log2)” value worked out at 0.24.

Regarding `CC(=O)NCCc1c[nH]c2ccccc12` [N-Acetyltryptamine], the “LC3 puncta (log2)” value is -0.161.

Consider `CC(N)Cc1cnc[nH]1` (stereo not given), for which the “LC3 puncta (log2)” value stood at 0.372.

Regarding `CN(C(=O)Cc1ccccc1)C(CN1CCCC1)c1ccccc1` (stereo not given) [N-MPPP Hydrochloride], the “LC3 puncta (log2)” value stood at 0.385.

With `N[C@@]1(C(=O)O)CC[C@@H](C(=O)O)C1`, the “LC3 puncta (log2)” value stood at 0.259.

Regarding `CCCCCCC[n+]1ccc(-c2cc[n+](CCCCCCC)cc2)cc1` [DHBP dibromide], the “LC3 puncta (log2)” value was 0.00945.

Regarding `N[C@@H](Cn1oc(=O)[nH]c1=O)C(=O)O` [L-Quisqualic acid], the “LC3 puncta (log2)” value was determined as 0.387.

For `C=CCN1CC[C@]23c4c5ccc(O)c4O[C@H]2C(=O)CC[C@@]3(O)[C@H]1C5` [Naloxone hydrochloride], the “LC3 puncta (log2)” value amounted to 0.085.

On to `CCCN(CCC)[C@@H]1CCc2c(OC)cccc2[C@@H]1C` [(+)-UH 232 maleate], for which the “LC3 puncta (log2)” value worked out at 0.36.

As to `O=C1CCCN1CC#CCN1CCCC1` [Oxotremorine sesquifumarate], the “LC3 puncta (log2)” value was -0.285.

For the compound `Cc1nc(N)sc1CCN` [Amthamine dihydrobromide], the “LC3 puncta (log2)” value turned out to be 0.0368.

With `Fc1ccc(C(OCCN2CCN(C/C=C/c3ccccc3)CC2)c2ccc(F)cc2)cc1`, the “LC3 puncta (log2)” value turned out to be 0.527.

Regarding `c1ccc2c(c1)[I+]c1ccccc1-2` [Diphenyleneiodonium chloride], the “LC3 puncta (log2)” value is 0.217.

On to `C(=C\c1ccccc1)/CN1CCN(CCOC(c2ccccc2)c2ccccc2)CC1`, for which the “LC3 puncta (log2)” value worked out at 0.421.

For the compound `NCCc1c[nH]c2ccc(C(N)=O)cc12` [5-Carboxamidotryptamine maleate], the “LC3 puncta (log2)” value came out at 0.0843.

Turning to `CN(C(=O)Cc1ccc(Cl)c(Cl)c1)[C@H](CN1CCCC1)c1ccccc1` [ICI 199,441 hydrochloride], the “LC3 puncta (log2)” value was 0.0954.

Regarding `OC1CCCCC1N1CCC(c2ccccc2)CC1` (stereo not given) [(?)-Vesamicol hydrochloride], the “LC3 puncta (log2)” value is 0.548.

`c1ccc2sc(C3(N4CCCCC4)CCCCC3)cc2c1` [BTCP maleate]: the “LC3 puncta (log2)” value was found to be 0.288.

In the case of `CN1C(=O)CCS(=O)(=O)C1c1ccc(Cl)cc1` (stereo not given) [Chlormezanone], the “LC3 puncta (log2)” value is -0.0101.

Take `Fc1ccc(C(OCCN2CCN(CCCc3ccccc3)CC2)c2ccc(F)cc2)cc1`: the “LC3 puncta (log2)” value was 0.491.

Consider `CC(C)C[C@H]1C(=O)N2CCC[C@H]2[C@]2(O)O[C@](NC(=O)[C@@H]3C=C4c5cccc6[nH]c(Br)c(c56)C[C@H]4N(C)C3)(C(C)C)C(=O)N12` [Bromocriptine mesylate], for which the “LC3 puncta (log2)” value is 0.17.

Turning to `CC(=O)N1CC[N+](C)(C)CC1` [4-Acetyl-1,1-dimethylpiperazinium iodide], the “LC3 puncta (log2)” value is -0.21.

Consider `COC(=O)[C@@H](N)CCCNC(=N)N[N+](=O)[O-]` [L-NAME hydrochloride], for which the “LC3 puncta (log2)” value was -0.0167.

With `c1ccc2c(c1)OCC(C1=NCCN1)O2` (stereo not given) [Idazoxan hydrochloride], the “LC3 puncta (log2)” value stood at 0.411.

`Oc1ccc2c3c1O[C@H]1c4[nH]c5ccccc5c4C[C@@]4(O)[C@@H](C2)N(CC2CC2)CC[C@]314` [Naltrindole hydrochloride]: the “LC3 puncta (log2)” value came out at 0.245.

For `Cc1[nH]c2ccc(O)cc2c1CCN` [2-Methyl-5-hydroxytryptamine hydrochloride], the “LC3 puncta (log2)” value was -0.132.

On to `O=C(O)Cc1cccnc1C(=O)O` [Homoquinolinic acid], for which the “LC3 puncta (log2)” value is -0.131.

Take `C=C(C)[C@H]1CN[C@H](C(=O)O)[C@H]1CC(=O)O` [Kainic acid]: the “LC3 puncta (log2)” value was found to be 0.377.

Take `CC(C)[C@@]1(NC(=O)[C@@H]2C[C@@H]3c4cccc5[nH]cc(c45)C[C@H]3N(C)C2)O[C@@]2(O)[C@@H]3CCCN3C(=O)[C@H](Cc3ccccc3)N2C1=O` [Dihydroergocristine mesylate]: the “LC3 puncta (log2)” value is -0.412.

In the case of `c1ccc(CCCN2CCN(CCOC(c3ccccc3)c3ccccc3)CC2)cc1`, the “LC3 puncta (log2)” value amounted to 0.0674.

With `CC[N+](CC)(CCCNC1=CC(=O)C(NCCC[N+](CC)(CC)Cc2ccccc2)=CC1=O)Cc1ccccc1` [Benzoquinonium dibromide], the “LC3 puncta (log2)” value is -0.144.

With `CCC(Oc1ccc(Cl)cc1)C(=O)OC1C[C@H]2CC[C@@H](C1)N2C` (stereo not given in full) [SM-21 maleate], the “LC3 puncta (log2)” value was determined as 0.226.

With `Cc1onc(O)c1CC(N)C(=O)O` (racemic), the “LC3 puncta (log2)” value is -0.391.

Turning to `O=c1[nH]oc2c1CCNC2` [THIP hydrochloride], the “LC3 puncta (log2)” value is 0.233.
